Columns and labels:
[1] = system: Vero E6 infected with SARS-CoV-2; test: morphology score (similarity to uninfected cells); higher = more like uninfected cells; details: 24 h
[2] = system: Vero E6 infected with SARS-CoV-2; test: SARS-CoV-2 infection rate relative to infected DMSO; higher = more infection, active = 60 or less; details: 24 h

COc1cc(Nc2ncc3c(n2)-c2ccc(Cl)cc2C(c2c(F)cccc2OC)=NC3)ccc1C(=O)O [alisertib] (0.833333 µM)
morphology score [1]: 0.272
SARS-CoV-2 infection rate [2]: 112% (inactive)

CCCN1CCC[C@@H]2Cc3nc(N)ncc3C[C@H]21 [quinelorane] (10 µM)
morphology score [1]: 0.13
SARS-CoV-2 infection rate [2]: 106% (inactive)

Nc1cccc2c1C(=O)N(C1CCC(=O)NC1=O)C2=O (stereo not given) [pomalidomide] (10 µM)
morphology score [1]: -0.074
SARS-CoV-2 infection rate [2]: 108% (inactive)

O=C(Nc1c(-c2cccs2)nc2ccccn12)c1ccc(Cl)cc1 (10 µM)
morphology score [1]: 0.204
SARS-CoV-2 infection rate [2]: 84% (inactive)

CCc1c2c(nc3ccc(O)cc13)-c1cc3c(c(=O)n1C2)COC(=O)[C@]3(O)CC (0.833333 µM)
morphology score [1]: -0.131
SARS-CoV-2 infection rate [2]: 116% (inactive)

O=C(O)CCCCCCNC1c2ccccc2CCc2ccccc21 [amineptine] (10 µM)
morphology score [1]: 0.118
SARS-CoV-2 infection rate [2]: 105% (inactive)

C[C@H](N)[C@H](O)c1ccc(O)c(O)c1 [levonordefrin] (10 µM)
morphology score [1]: 0.0723
SARS-CoV-2 infection rate [2]: 94.5% (inactive)

CC(=O)Nc1ccc(S(=O)(=O)c2ccc(NC(C)=O)cc2)cc1 [acedapsone] (10 µM)
morphology score [1]: 0.233
SARS-CoV-2 infection rate [2]: 98% (inactive)

CCCCc1nc(-c2ccc(OCCCN(CC)CC)cc2)cn1-c1ccc(Oc2ccc(Cl)cc2)cc1 [azeliragon] (0.833333 µM)
morphology score [1]: 0.129
SARS-CoV-2 infection rate [2]: 93% (inactive)

O=c1c2ccccc2[se]n1-c1ccccc1 [ebselen] (10 µM)
morphology score [1]: 0.34
SARS-CoV-2 infection rate [2]: 84% (inactive)

NC1CCN(c2nc3c(cc2F)c(=O)c(C(=O)O)cn3-c2ccc(F)cc2F)C1 (stereo not given) [tosufloxacin] (10 µM)
morphology score [1]: -0.115
SARS-CoV-2 infection rate [2]: 112% (inactive)

CC(Oc1c(Cl)cccc1Cl)C1=NCCN1 (stereo not given) [lofexidine] (10 µM)
morphology score [1]: -0.13
SARS-CoV-2 infection rate [2]: 102% (inactive)

Nc1nc(OCc2cc(Br)cs2)c2[nH]cnc2n1 [lomeguatrib] (10 µM)
morphology score [1]: 0.19
SARS-CoV-2 infection rate [2]: 104% (inactive)

Nc1ccn([C@@H]2O[C@@](CO)(CCl)[C@@H](O)[C@H]2F)c(=O)n1 (10 µM)
morphology score [1]: -0.0112
SARS-CoV-2 infection rate [2]: 104% (inactive)

CC(C)(N)Cc1ccccc1 [phentermine] (10 µM)
morphology score [1]: -0.154
SARS-CoV-2 infection rate [2]: 118% (inactive)

O=C1CN2Cc3c(ccc(Cl)c3Cl)N=C2N1 [anagrelide] (10 µM)
morphology score [1]: 0.142
SARS-CoV-2 infection rate [2]: 112% (inactive)

CC1(C)S[C@@H]2[C@H](NC(=O)[C@H](C(=O)O)c3ccsc3)C(=O)N2[C@H]1C(=O)O [ticarcillin] (10 µM)
morphology score [1]: -0.0272
SARS-CoV-2 infection rate [2]: 97.5% (inactive)

CC(C)(Cc1ccc2ccccc2c1)NC[C@@H](O)COc1cccc(Cl)c1C#N (10 µM)
morphology score [1]: 0.703
SARS-CoV-2 infection rate [2]: 9.5% (active)

NS(=O)(=O)Cc1noc2ccccc12 [zonisamide] (10 µM)
morphology score [1]: 0.165
SARS-CoV-2 infection rate [2]: 95.5% (inactive)

C[N+](C)(C)CCCCCCCCCC[N+](C)(C)C [decamethonium] (10 µM)
morphology score [1]: 0.0864
SARS-CoV-2 infection rate [2]: 108% (inactive)

CS(=O)(=O)c1ccc(-c2cnc(NCc3ccco3)n3cnnc23)cc1 (10 µM)
morphology score [1]: 0.197
SARS-CoV-2 infection rate [2]: 83% (inactive)

Cc1cc(C)c(N(Cc2ccccc2)S(=O)(=O)c2ccc(OCCNC(=O)c3cc4ccccc4o3)cc2)c(C(=O)NO)c1 (0.833333 µM)
morphology score [1]: -0.0297
SARS-CoV-2 infection rate [2]: 96% (inactive)

COc1cc2c(cc1-c1c(C)noc1C)ncc1[nH]c(=O)n([C@H](C)c3ccccn3)c12 (10 µM)
morphology score [1]: -0.154
SARS-CoV-2 infection rate [2]: 112% (inactive)

COc1cc(C(=O)N2CCOCC2)cc(OC)c1OC [trimetozine] (10 µM)
morphology score [1]: -0.0638
SARS-CoV-2 infection rate [2]: 113% (inactive)

CC12CCC(C(Br)C1=O)C2(C)C (stereo not given) [3-bromocamphor] (10 µM)
morphology score [1]: -0.0927
SARS-CoV-2 infection rate [2]: 106% (inactive)

C=CC1=C(C)C2=CC3=NC(=C(CC(=O)O)C4=NC(=C(C)C4=C(O)O)C=c4[nH]c(c(C)c4CC)=CC1=N2)C(CCC(=O)O)C3C (stereo not given) [chlorophyllin] (10 µM)
morphology score [1]: 0.148
SARS-CoV-2 infection rate [2]: 94% (inactive)

COc1ccc(-c2cc3c(C)nc(N)nc3n([C@H]3CC[C@H](OCCO)CC3)c2=O)cn1 (0.833333 µM)
morphology score [1]: 0.0503
SARS-CoV-2 infection rate [2]: 102% (inactive)

COc1cc2c(NC3CCN(C4CCCCC4)CC3)nc(N3CCCN(C(C)C)CC3)nc2cc1OCCCN1CCCCC1 (10 µM)
morphology score [1]: 0.458
SARS-CoV-2 infection rate [2]: 52% (active)

Oc1cccc(O)c1 [resorcinol] (10 µM)
morphology score [1]: 0.0503
SARS-CoV-2 infection rate [2]: 110% (inactive)

CCCCCCCCCCCCCCCCCCCCCCO [docosanol] (10 µM)
morphology score [1]: 0.0474
SARS-CoV-2 infection rate [2]: 102% (inactive)

Source: the supplement of paper PMC13380429
